# Test results as given in PMC7862700, “An all-to-all approach to the identification of sequence-specific readers for epigenetic DNA modifications on cytosine”.
# Tests used:
# Experiment in all cases: DAPPL (digital affinity profiling via proximity ligation, sequencing); 10 mM Tris-HCl pH 7.5, 50 mM NaCl, 1 mM DTT, 4% glycerol, room temperature, 30 min; GST-TFs on glutathione beads, 16-mer random dsDNA library, 0.1% formaldehyde crosslink after washing; high values mean tight binding
# FLI1 = biological target: T1, FLI1 (Homo sapiens, UniProt Q01543 1-452); conditions: protein: recombinant; tags: N-terminal GST; dsDNA, one strand shown
# T1 sequence: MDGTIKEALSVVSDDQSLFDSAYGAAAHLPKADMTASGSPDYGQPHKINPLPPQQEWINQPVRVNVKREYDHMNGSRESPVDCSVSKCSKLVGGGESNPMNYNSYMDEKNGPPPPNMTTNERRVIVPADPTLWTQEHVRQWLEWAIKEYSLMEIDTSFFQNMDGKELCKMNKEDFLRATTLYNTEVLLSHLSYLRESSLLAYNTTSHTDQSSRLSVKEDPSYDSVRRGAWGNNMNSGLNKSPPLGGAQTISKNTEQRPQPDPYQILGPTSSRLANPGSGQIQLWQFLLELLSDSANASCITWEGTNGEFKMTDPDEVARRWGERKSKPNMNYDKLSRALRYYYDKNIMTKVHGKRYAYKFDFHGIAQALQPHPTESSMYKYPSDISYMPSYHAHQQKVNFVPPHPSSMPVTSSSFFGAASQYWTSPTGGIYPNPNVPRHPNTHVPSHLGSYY
# Summary of the method: (§1)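 Pools of DNA-barcoded human transcription factors, expressed in yeast as GST fusions on glutathione beads and combined with a tag-only sample, were incubated with 200 nmole of a 16-mer random double-stranded DNA library. Incubation took 30 min at room temperature in Tris/NaCl/DTT/glycerol buffer and was followed by washing, 0.1% formaldehyde crosslinking, proximity ligation (BsaI/T4 ligase, 1 h, 37 °C), PCR amplification and sequencing on an Illumina NextSeq500. Binding signal is the ratio of a hexamer's read frequency for a factor to its frequency for the tag-only sample.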
# ELK1 = biological target: T2, ELK1 (Homo sapiens, UniProt P19419 1-428); conditions: protein: recombinant; tags: N-terminal GST; dsDNA, one strand shown
# T2 sequence: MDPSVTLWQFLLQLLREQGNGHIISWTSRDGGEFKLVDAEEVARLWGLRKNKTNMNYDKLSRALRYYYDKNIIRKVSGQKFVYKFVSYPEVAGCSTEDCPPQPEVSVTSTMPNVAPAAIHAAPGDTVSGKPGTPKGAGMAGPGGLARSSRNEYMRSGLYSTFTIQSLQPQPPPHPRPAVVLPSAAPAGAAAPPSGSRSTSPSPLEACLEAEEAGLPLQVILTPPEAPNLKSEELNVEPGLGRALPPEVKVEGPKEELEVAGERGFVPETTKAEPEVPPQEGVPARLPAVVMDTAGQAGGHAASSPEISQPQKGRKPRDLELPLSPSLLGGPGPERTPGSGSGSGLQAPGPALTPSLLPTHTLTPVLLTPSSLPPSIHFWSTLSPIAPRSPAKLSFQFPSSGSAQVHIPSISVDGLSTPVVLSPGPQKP
# Summary of the method: as §1
# GABPA = biological target: T3, GABPA (Homo sapiens, UniProt Q06546 1-454); conditions: protein: recombinant; tags: N-terminal GST; dsDNA, one strand shown
# T3 sequence: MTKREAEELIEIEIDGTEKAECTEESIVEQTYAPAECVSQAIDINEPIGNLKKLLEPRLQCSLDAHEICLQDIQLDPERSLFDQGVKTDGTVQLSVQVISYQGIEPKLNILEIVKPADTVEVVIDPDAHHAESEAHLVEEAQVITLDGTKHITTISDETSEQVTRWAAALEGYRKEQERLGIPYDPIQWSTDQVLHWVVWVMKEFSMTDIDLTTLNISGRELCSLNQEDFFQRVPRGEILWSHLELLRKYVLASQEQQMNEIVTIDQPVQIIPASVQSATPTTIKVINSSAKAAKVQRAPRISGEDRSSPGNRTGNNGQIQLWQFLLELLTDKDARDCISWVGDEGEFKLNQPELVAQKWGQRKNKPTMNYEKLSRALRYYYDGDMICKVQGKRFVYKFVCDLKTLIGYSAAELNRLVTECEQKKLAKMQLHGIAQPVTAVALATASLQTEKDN
# Summary of the method: as §1
# ERG = biological target: T4, ERG (Homo sapiens, UniProt P11308 1-479); conditions: protein: recombinant; tags: N-terminal GST; dsDNA, one strand shown
# T4 sequence: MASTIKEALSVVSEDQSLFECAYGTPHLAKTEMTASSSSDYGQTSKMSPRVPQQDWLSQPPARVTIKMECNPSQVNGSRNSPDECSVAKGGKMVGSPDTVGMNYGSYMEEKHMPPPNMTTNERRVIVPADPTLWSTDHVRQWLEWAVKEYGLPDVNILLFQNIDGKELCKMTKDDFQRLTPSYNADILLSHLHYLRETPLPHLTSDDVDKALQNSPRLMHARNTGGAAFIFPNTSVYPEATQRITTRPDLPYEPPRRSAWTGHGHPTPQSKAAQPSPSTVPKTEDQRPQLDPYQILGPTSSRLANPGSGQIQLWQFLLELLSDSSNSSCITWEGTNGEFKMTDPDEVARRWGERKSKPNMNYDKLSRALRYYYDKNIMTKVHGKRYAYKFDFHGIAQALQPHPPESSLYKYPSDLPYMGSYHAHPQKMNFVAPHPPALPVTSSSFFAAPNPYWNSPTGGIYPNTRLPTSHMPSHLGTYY
# Summary of the method: as §1
# ELF1 = ELF1 (Homo sapiens, UniProt P32519 1-619); conditions: protein: recombinant; tags: N-terminal GST; dsDNA, one strand shown
# Chain of ELF1 (P32519 whole entry): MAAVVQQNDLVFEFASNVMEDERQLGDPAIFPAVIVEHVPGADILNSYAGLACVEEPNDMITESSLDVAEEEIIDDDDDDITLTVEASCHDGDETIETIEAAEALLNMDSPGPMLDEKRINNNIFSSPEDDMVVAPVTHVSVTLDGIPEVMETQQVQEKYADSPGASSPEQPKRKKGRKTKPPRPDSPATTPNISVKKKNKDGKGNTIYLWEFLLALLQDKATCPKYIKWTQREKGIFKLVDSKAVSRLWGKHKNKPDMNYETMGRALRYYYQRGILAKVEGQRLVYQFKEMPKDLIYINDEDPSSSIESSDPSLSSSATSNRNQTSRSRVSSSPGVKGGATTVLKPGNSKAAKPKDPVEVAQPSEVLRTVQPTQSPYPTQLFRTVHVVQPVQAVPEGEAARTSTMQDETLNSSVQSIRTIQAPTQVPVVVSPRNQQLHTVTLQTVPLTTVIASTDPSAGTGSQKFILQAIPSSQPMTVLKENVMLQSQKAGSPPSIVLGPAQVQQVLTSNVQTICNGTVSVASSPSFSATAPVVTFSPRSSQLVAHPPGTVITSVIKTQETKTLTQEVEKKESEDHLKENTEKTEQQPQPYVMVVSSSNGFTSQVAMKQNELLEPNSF
# Summary of the method: as §1
# EHF = biological target: T5, EHF (Homo sapiens, UniProt Q9NZC4 1-300); conditions: protein: recombinant; tags: N-terminal GST; dsDNA, one strand shown
# T5 sequence: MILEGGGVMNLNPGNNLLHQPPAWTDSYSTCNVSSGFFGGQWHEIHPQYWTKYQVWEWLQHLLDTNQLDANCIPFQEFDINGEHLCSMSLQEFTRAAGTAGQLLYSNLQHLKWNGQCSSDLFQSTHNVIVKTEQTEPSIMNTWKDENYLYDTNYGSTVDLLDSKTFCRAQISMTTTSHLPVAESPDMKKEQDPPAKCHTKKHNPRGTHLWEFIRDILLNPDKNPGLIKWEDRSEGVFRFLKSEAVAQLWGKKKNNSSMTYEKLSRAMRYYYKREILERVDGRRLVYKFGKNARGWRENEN
# Summary of the method: as §1
# SPI1 = SPI1 (Homo sapiens, UniProt P17947 1-270); conditions: protein: recombinant; tags: N-terminal GST; dsDNA, one strand shown
# Summary of the method: as §1
# SPIB = SPIB (Homo sapiens, UniProt Q01892 1-262); conditions: protein: recombinant; tags: N-terminal GST; dsDNA, one strand shown
# Chain of SPIB (Q01892 whole entry): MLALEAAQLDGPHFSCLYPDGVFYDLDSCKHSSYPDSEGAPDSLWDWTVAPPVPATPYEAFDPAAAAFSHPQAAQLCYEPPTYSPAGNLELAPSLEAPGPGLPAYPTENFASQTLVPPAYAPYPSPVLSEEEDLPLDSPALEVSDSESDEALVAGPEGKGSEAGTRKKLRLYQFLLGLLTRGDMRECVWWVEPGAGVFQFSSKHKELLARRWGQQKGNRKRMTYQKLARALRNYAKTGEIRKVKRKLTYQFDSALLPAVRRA
# Summary of the method: as §1
# ELK3 = biological target: T6, ELK3 (Homo sapiens, UniProt P41970 1-407); conditions: protein: recombinant; tags: N-terminal GST; dsDNA, one strand shown
# T6 sequence: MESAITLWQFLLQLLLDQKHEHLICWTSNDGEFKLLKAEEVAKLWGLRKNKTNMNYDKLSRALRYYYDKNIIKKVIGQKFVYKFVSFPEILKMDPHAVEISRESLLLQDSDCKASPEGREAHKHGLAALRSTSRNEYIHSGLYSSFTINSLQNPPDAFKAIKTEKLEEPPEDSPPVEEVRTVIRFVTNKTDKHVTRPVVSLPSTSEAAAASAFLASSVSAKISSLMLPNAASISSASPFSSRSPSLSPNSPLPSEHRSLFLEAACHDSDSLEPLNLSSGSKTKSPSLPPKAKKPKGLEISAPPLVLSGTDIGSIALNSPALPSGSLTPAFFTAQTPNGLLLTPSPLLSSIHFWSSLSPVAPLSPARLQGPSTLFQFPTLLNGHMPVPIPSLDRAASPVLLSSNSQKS
# Summary of the method: as §1
# FEV = biological target: T7, FEV (Homo sapiens, UniProt Q99581 1-238); conditions: protein: recombinant; tags: N-terminal GST; dsDNA, one strand shown
# T7 sequence: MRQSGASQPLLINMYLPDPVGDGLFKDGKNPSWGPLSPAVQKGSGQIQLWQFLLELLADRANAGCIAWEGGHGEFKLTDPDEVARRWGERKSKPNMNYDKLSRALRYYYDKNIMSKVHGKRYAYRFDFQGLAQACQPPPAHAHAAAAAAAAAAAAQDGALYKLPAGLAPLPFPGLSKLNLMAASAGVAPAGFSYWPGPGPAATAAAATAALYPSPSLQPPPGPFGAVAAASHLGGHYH
# Summary of the method: as §1
# ETV5 = ETV5 (Homo sapiens, UniProt P41161 1-510); conditions: protein: recombinant; tags: N-terminal GST; dsDNA, one strand shown
# Chain of ETV5 (P41161 whole entry): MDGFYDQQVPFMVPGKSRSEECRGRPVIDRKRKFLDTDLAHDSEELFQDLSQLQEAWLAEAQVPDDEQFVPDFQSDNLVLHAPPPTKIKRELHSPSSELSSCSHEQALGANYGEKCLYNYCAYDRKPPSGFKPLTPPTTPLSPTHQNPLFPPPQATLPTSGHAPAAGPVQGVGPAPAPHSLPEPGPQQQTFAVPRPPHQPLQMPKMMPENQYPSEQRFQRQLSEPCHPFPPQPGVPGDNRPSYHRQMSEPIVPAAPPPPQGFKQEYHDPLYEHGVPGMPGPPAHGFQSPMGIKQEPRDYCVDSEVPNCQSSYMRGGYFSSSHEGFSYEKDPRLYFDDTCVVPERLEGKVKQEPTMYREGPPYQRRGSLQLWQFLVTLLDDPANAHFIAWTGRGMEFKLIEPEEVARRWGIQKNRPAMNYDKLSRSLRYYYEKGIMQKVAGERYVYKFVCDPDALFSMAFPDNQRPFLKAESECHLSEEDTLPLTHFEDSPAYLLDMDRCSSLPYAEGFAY
# Summary of the method: as §1
# HSF1 = HSF1 (Homo sapiens, UniProt Q00613 1-529); conditions: protein: recombinant; tags: N-terminal GST; chain copies: 3; dsDNA, one strand shown
# Chain of HSF1 (Q00613 whole entry): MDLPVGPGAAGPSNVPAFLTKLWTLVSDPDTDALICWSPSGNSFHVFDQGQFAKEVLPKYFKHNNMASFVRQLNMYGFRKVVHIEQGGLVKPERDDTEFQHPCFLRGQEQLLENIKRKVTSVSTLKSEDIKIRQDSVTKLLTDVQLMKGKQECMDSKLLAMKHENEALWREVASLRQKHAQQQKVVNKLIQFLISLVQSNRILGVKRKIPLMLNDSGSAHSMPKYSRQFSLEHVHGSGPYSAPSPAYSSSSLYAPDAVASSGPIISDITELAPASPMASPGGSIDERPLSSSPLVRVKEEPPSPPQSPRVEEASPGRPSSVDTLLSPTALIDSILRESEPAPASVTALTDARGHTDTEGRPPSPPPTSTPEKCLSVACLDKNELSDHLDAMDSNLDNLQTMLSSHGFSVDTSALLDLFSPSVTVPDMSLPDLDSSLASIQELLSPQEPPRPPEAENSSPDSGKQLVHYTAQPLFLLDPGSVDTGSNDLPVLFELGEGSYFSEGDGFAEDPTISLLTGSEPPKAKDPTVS
# Summary of the method: as §1
# SPIC = biological target: T8, SPIC (Homo sapiens, UniProt Q8N5J4 1-248); conditions: protein: recombinant; tags: N-terminal GST; dsDNA, one strand shown
# T8 sequence: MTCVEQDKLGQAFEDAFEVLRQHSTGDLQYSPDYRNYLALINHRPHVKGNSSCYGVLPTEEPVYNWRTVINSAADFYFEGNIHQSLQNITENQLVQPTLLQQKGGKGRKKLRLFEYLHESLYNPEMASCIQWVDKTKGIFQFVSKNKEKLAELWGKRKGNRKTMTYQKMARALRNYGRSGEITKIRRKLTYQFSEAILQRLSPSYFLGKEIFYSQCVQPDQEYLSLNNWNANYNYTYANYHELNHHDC
# Summary of the method: as §1
# ELF4 = ELF4 (Homo sapiens, UniProt Q99607 1-663); conditions: protein: recombinant; tags: N-terminal GST; dsDNA, one strand shown
# Chain of ELF4 (Q99607 whole entry): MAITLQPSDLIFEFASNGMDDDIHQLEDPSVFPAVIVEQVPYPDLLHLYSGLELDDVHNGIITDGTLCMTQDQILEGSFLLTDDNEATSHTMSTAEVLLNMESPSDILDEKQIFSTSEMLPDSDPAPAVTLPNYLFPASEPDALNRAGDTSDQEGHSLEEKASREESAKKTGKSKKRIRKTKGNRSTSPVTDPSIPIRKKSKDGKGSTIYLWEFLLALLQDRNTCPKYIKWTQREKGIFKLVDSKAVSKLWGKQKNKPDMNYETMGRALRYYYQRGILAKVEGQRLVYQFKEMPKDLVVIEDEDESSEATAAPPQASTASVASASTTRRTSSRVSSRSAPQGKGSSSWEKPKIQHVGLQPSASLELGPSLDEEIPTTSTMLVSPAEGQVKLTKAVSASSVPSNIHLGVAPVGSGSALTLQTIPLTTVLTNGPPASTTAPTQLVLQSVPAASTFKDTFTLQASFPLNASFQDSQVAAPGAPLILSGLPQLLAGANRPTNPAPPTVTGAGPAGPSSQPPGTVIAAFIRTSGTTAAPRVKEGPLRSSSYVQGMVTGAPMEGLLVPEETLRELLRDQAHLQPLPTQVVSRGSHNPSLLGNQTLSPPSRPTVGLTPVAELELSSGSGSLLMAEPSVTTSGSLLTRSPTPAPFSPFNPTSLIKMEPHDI
# Summary of the method: as §1
# ELK4 = biological target: T9, ELK4 (Homo sapiens, UniProt P28324-2 1-405); conditions: protein: recombinant; tags: N-terminal GST; dsDNA, one strand shown
# T9 sequence: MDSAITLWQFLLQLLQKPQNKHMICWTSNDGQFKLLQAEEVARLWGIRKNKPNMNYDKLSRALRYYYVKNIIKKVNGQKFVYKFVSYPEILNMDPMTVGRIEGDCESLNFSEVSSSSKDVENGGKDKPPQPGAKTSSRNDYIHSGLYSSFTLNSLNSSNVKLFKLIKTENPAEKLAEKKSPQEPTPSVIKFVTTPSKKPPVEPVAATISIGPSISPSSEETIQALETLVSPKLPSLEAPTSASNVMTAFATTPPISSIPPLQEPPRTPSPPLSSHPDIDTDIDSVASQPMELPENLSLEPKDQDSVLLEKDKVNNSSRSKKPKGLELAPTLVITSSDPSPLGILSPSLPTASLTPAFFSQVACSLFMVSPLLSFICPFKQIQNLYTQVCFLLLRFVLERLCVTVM
# Summary of the method: as §1
# ETV2 = biological target: T10, ETV2 (Homo sapiens, UniProt O00321 1-342); conditions: protein: recombinant; tags: N-terminal GST; dsDNA, one strand shown
# T10 sequence: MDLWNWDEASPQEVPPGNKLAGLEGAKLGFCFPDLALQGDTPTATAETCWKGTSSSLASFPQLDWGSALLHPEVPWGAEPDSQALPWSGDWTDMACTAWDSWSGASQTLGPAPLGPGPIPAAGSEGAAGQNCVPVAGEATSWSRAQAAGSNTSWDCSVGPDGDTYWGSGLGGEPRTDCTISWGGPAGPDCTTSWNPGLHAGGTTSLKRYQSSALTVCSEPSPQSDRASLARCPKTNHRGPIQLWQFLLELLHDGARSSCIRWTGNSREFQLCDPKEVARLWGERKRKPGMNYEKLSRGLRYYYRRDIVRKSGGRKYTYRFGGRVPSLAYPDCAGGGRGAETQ
# Summary of the method: as §1
# ELF3 = biological target: T11, ELF3 (Homo sapiens, UniProt P78545 1-371); conditions: protein: recombinant; tags: N-terminal GST; dsDNA, one strand shown
# T11 sequence: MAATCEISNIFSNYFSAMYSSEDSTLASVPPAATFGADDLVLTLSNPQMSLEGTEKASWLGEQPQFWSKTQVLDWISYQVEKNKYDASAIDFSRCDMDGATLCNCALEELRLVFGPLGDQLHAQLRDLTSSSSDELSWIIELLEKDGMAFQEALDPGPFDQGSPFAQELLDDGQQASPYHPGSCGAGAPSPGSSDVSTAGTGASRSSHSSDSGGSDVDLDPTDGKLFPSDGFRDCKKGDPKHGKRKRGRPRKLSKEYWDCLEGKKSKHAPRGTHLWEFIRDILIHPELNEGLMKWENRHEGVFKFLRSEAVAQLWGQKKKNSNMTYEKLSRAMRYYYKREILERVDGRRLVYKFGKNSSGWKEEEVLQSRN
# Summary of the method: as §1
# CRX = CRX (Homo sapiens, UniProt O43186 1-299); conditions: protein: recombinant; tags: N-terminal GST; dsDNA, one strand shown
# Chain of CRX (O43186 whole entry): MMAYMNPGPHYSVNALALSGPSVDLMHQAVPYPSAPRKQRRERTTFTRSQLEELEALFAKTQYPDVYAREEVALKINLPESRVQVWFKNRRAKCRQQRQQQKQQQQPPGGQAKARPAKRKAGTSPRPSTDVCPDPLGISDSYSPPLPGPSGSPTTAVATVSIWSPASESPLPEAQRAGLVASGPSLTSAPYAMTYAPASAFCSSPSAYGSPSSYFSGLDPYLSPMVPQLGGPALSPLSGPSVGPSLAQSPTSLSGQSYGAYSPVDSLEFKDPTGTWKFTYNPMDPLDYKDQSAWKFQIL
# Summary of the method: as §1
# ETV1 = ETV1 (Homo sapiens, UniProt P50549 1-477); conditions: protein: recombinant; tags: N-terminal GST; dsDNA, one strand shown
# Chain of ETV1 (P50549 whole entry): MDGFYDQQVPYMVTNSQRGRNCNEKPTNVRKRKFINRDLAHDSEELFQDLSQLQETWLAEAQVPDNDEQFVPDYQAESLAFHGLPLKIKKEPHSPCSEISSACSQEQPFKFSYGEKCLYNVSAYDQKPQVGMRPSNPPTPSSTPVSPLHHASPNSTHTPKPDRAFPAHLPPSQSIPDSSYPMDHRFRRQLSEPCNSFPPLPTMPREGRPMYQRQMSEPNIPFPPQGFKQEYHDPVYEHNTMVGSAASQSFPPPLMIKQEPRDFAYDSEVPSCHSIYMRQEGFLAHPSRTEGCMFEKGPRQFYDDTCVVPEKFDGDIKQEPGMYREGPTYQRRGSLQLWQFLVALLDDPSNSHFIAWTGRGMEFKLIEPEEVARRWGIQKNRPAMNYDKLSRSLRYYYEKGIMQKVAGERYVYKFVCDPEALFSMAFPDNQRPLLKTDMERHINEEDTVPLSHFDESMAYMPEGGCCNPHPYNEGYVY
# Summary of the method: as §1
sequence,measurement,setting,value
CCAATC,binding signal,FLI1,"1.21 fold enrichment (6-mer frequency, TF over GST control)"
same,binding signal,ELK1,"1.14 fold enrichment (6-mer frequency, TF over GST control)"
same,binding signal,GABPA,"1.2 fold enrichment (6-mer frequency, TF over GST control)"
same,binding signal,ERG,"1.12 fold enrichment (6-mer frequency, TF over GST control)"
same,binding signal,ELF1,"1.23 fold enrichment (6-mer frequency, TF over GST control)"
same,binding signal,EHF,"1 fold enrichment (6-mer frequency, TF over GST control)"
same,binding signal,SPI1,"1.14 fold enrichment (6-mer frequency, TF over GST control)"
same,binding signal,SPIB,"1.1 fold enrichment (6-mer frequency, TF over GST control)"
same,binding signal,ELK3,"1.22 fold enrichment (6-mer frequency, TF over GST control)"
same,binding signal,FEV,"1.11 fold enrichment (6-mer frequency, TF over GST control)"
same,binding signal,ETV5,"1.16 fold enrichment (6-mer frequency, TF over GST control)"
same,binding signal,HSF1,"1.13 fold enrichment (6-mer frequency, TF over GST control)"
same,binding signal,SPIC,"1.24 fold enrichment (6-mer frequency, TF over GST control)"
same,binding signal,ELF4,"1.19 fold enrichment (6-mer frequency, TF over GST control)"
same,binding signal,ELK4,"1.18 fold enrichment (6-mer frequency, TF over GST control)"
same,binding signal,ETV2,"1.16 fold enrichment (6-mer frequency, TF over GST control)"
same,binding signal,ELF3,"1.11 fold enrichment (6-mer frequency, TF over GST control)"
same,binding signal,CRX,"1.33 fold enrichment (6-mer frequency, TF over GST control)"
same,binding signal,ETV1,"1.13 fold enrichment (6-mer frequency, TF over GST control)"
